Assay results published in PubChem BioAssay (Tox21).
Results filed as inconclusive are left out. A number with no mark means an inactive call. Calls of active or inactive are those of the source. Calls follow the shape of the dose curve; as a rule, active = well fitted activation curve with a large enough effect in the repeat runs; inconclusive = weak or mixed curves; inactive = flat fitted curve, though single readings scatter.

Assay: A CellTox Green Cytotoxicity Assay to monitor cytotoxicity in HepG2 cells - 8 hour (AID 1224890); also: nearly all actives have a fitted effect of over 45% in size
Details: CellTox Green fluorescence; series mostly up to 76.8 µM; cytotoxicity increase: at the top concentration
Text: National Center for Advancing Translational Sciences [NCATS]
NIH Chemical Genomics Center [NCGC]
U.S. Environmental Protection Agency [EPA]
National Institutes of Environmental Health Sciences [NIEHS]
National Toxicology Program [NTP]
Cell-based models are critical for drug discovery. Determining the natural cytotoxic effects resulting from test compounds is an essential research activity. A CellTox Green Cytotoxicity Assay to monitor cytotoxicity in real time of continues cell culture during 40 hours of the compound treatment was used to screen Tox21 10K library compounds in HepG2 cells. CellTox Green Cytotoxicity Assay is a nonlytic, homogeneous, biofluorescent method to measure cytotoxicity in cell culture after experimental manipulation. The assay system uses a proprietary asymmetric cyanine dye that is excluded from viable cells but preferentially stains the dead cell's DNA. […] Viable cells produce no appreciable increases in fluorescence. Therefore, the fluorescence signal produced by the binding interaction with dead cell DNA is proportional to cytotoxicity.
The mixture of HepG2 cell suspension and reagents were dispensed at 600cells/6 ul/well in 1536-well tissue culture treated black solid bottom plates using a Multidrop dispenser. After the assay plates were incubated at a 37 C/5% CO2 incubator for 5 hours, 23 nL of compounds dissolved in DMSO, positive and negative controls was transferred to the assay plate by a pintool work station. The plates were incubated at 37 C for 40 hours. The fluorescence intensity were measured at 0h, 8h, 16h, 24h, 32h and 40h time points using ViewLux plate reader during compound treatment.
% is scaled to controls: 0 for no effect and ±100 for the full control effect.

| SMILES | cytotoxicity increase | Potency |
| --- | --- | --- |
| OCCNCc1ccccc1 | -1.85% |  |
| C[C@H]1C[C@H]2[C@@H]3CCC4=CC(=O)C=C[C@]4(C)[C@@]3(Cl)[C@@H](O)C[C@]2(C)[C@@]1(O)C(=O)CO | 2.91% [at 35.3 µM] |  |
| CN(C)CCOC(c1ccccc1)c1ccc(Br)cc1 (stereo not given) | 10.2% [at 35.3 µM] |  |
| COC(C)(C)CCO | -8.72% |  |
| COc1cccc(N(C)C(=S)Oc2ccc3c(c2)CCCC3)n1 | 2.26% [at 35.3 µM] |  |
| CCOCC(O)COc1ccc(NC(=O)CC[S+](C)C)cc1 (stereo not given) | -7.24% [at 35.3 µM] |  |
| CCOC(=O)C1=C[C@]2(CC)CCCN3CCc4c(n1c1ccccc41)[C@@H]32 | 3.01% [at 35.3 µM] |  |
| CN(C)c1ccc(C(c2ccccc2)c2ccc(N(C)C)cc2)cc1 | -9.92% |  |
| CCCCC1=NC2(CCCC2)C(=O)N1Cc1ccc(-c2ccccc2-c2nn[nH]n2)cc1 | 1.56% [at 35.3 µM] |  |
| Cc1cc(N)c2cc(NC(=O)Nc3ccc4nc(C)cc(N)c4c3)ccc2n1 | -46.1% [at 35.3 µM] |  |
| C#CCN(C)CCCOc1ccc(Cl)cc1Cl | -0.37% [at 35.3 µM] |  |
| O=C(O)C1(C(=O)Nc2ccc(Cl)cc2Cl)CC1 | -5.54% |  |
| O=C(CS)Nc1ccccc1 | -13.2% [at 35.3 µM] |  |
| C/C=C/C(=O)CC | 6.47% [at 15.8 µM] |  |
| O=[N+]([O-])c1cccc(S(=O)(=O)O)c1 | 6.49% |  |
| CCNc1cc(O)ccc1C | 0.653% |  |
| O=C(O)c1nc(Cl)c(Cl)c(Cl)c1Cl | -3.17% |  |
| O=C1[C@H]2CCCC[C@H]2C(=O)N1CCCCN1CCN(c2nsc3ccccc23)CC1 | -9% [at 35.3 µM] |  |
| C1CCCNCCC1 | 1.45% |  |
| O=C1c2ccccc2S(=O)(=O)N1CCCCN1CCN(c2ncccn2)CC1 | 2.02% [at 35.3 µM] |  |

| SMILES | cytotoxicity increase | Potency |
| --- | --- | --- |
| C=CC(=O)OCCOCCOCCOCCOC(=O)C=C |  | inactive |
| C[C@@H]1C[C@H]2[C@@H]3CCC4=CC(=O)C=C[C@]4(C)[C@@]3(F)[C@@H](O)C[C@]2(C)[C@@]1(O)C(=O)COC(=O)c1ccncc1 | -17.6% [at 35.3 µM] |  |
| C=C(C)C(=O)OCC | -1.38% |  |
| CC(=O)c1cccc([N+](=O)[O-])c1 | -1.94% |  |
| O=S(=O)(Oc1ccc(Cl)cc1)c1ccccc1 | 0.429% |  |
| CC(C)(O)c1ccc(CNC(=O)c2cccnc2Oc2ccc(F)cc2)cc1 | 4.68% |  |
| C=CC1CC2C=CC1C2 (stereo not given) | -4.82% |  |
| O=[N+]([O-])c1ccc(NCCO)c(OCCO)c1 | 5.36% |  |
| CN1CCN(C(c2ccccc2)c2ccccc2)CC1 | 3.7% [at 35.3 µM] |  |
| COc1cc2c(cc1OC)C(C(C(=O)N(CCc1ccc(OC)c(OC)c1OC)CCc1ccc(OC)c(OC)c1OC)c1ccccc1)=NCC2 (stereo not given) | -8.31% [at 35.3 µM] |  |
| C[C@@H](c1ncncc1F)C(O)(Cn1cncn1)c1ccc(F)cc1F (stereo not given in full) | -17.4% [at 35.3 µM] |  |
| CCC(C)O (stereo not given) | 4.68% |  |
| CCC(Cl)CCC(Cl)C(Cl)CC(Cl)C(Cl)C(Cl)CCl (stereo not given) | -4.24% |  |
| O=C(c1ccc(F)cc1)C1CCN(CCn2c(=S)[nH]c3ccccc3c2=O)CC1 | 3.92% [at 35.3 µM] |  |
| CCCCC(=O)OCC(=O)[C@H]1[C@H](C)C[C@H]2[C@@H]3C[C@H](F)C4=CC(=O)C=C[C@]4(C)[C@@]3(F)[C@@H](O)C[C@@]21C | 0.342% [at 35.3 µM] |  |
| CCOC(=O)C(F)(F)F | -3.46% |  |
| CCOC(=O)NCCOc1ccc(Oc2ccccc2)cc1 | 1.36% |  |
| CCn1cc(C(=O)O)c(=O)c2cnc(N3CCNCC3)nc21 | 2.38% [at 35.3 µM] |  |
| Cn1c(=O)cc(Oc2ccc(F)cc2F)c2cnc(NCC(C)(C)O)nc21 | -2.99% |  |
| CC(C)Nc1ccc(NC(C)C)c2c1C(=O)c1ccccc1C2=O | 0.771% [at 35.3 µM] |  |
